# Measurements as given in the supplement of paper PMC9942566.
# ± gives the standard deviation of the averaged measurements.
# System: Serratia marcescens K904 PosmB-luxCDABE reporter (pMQ747)
# Test: PosmB-lux reporter fold induction (RLU/OD600 relative to no-compound control), highest over Biolog concentrations; higher = stronger reporter activation
# Details: ΔrcsB mutant CMS5177; 4 h
# Protocol: (§1)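 Serratia marcescens K904 (wild type) or its isogenic ΔrcsB mutant, carrying the Rcs-dependent PosmB-luxCDABE reporter plasmid pMQ747, was grown in LB at OD600 0.1 in Biolog Phenotype MicroArray plates PM11-20 for 4 h at 30-32°C. Each compound is present at 3-4 proprietary concentrations (not stated); per the Fig. S1 legend the value given is the highest fold over those wells. Three independent trials.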
row,Compound,PosmB-lux reporter fold induction
1,"OCC(O)CS (configuration not stated) [thioglycerol] (Biolog plate: PM19, well positions: H5-8)",1.08 ± 0.56
2,"O=C(N[C@H](CO)[C@H](O)c1ccc([N+](=O)[O-])cc1)C(Cl)Cl [Chloramphenicol] (Biolog plate: PM11, well positions: F1-4)",1.56 ± 0.59
3,"CCCCCCCCCCCC[N+](C)(C)C [Dodecyltrimethyl ammonium bromide] (Biolog plate: PM12, well positions: H9-12)",1.97 ± 0.62
4,"C[n+]1cc2c3c(ccc2c2ccc4cc5c(cc4c21)OCO5)OCO3 [Sanguinarine] (Biolog plate: PM14, well positions: A9-12)",1.14 ± 0.32
5,"CO/N=C(\C(=O)N[C@@H]1C(=O)N2C(C(=O)O)=C(CSc3nc(=O)c(O)nn3C)CS[C@H]12)c1csc(N)n1 [Ceftriaxone] (Biolog plate: PM11, well positions: G1-4)",1.12 ± 0.14
6,"c1cnc2c(c1)ccc1cccnc12 [1,10-Phenanthroline] (Biolog plate: PM15, well positions: C9-12)",1.32 ± 0.23

# System: Serratia marcescens K904 PosmB-luxCDABE reporter (pMQ747)
# Test: PosmB-lux reporter fold induction (RLU/OD600 relative to no-compound control), highest over Biolog concentrations; higher = stronger Rcs reporter activation
# Details: wild type K904; 4 h
# Protocol: as §1
row,Compound,PosmB-lux reporter fold induction
1,"[Cl-].[Cs+] [Cesium chloride] (Biolog plate: PM13, well positions: F1-4)",1.41 ± 0.16
2,"OCC(O)CS (configuration not stated) [thioglycerol] (Biolog plate: PM19, well positions: H5-8)",1.22 ± 0.31
3,"CO[C@H]1/C=C/O[C@@]2(C)Oc3c(C)c(O)c4c(O)c(c(/C=N/N5CCN(C)CC5)c(O)c4c3C2=O)NC(=O)/C(C)=C\C=C\[C@H](C)[C@H](O)[C@@H](C)[C@@H](O)[C@@H](C)[C@H](OC(C)=O)[C@@H]1C [Rifampicin] (Biolog plate: PM12, well positions: H5-8)",4.01 ± 0.98
4,"CN[C@@H]1[C@@H](O)[C@@H](O[C@@H]2[C@@H](O)[C@H](O[C@H]3OC(CN)=CC[C@H]3N)[C@@H](N)C[C@H]2N)OC[C@]1(C)O [Sisomicin] (Biolog plate: PM12, well positions: D1-4)",1.55 ± 0.14
5,"CC1(C)S[C@@H]2[C@H](NC(=O)Cc3ccccc3)C(=O)N2[C@H]1C(=O)O [Penicillin G] (Biolog plate: PM12, well positions: A2-4)",1.66 ± 0.23
6,"O=C([O-])c1ccccc1O.[Na+] [sodium salicylate (NSAID)] (Biolog plate: PM17, well positions: B1-4)",5.52 ± 2
7,"CC(C(=O)O)c1cccc(C(=O)c2ccccc2)c1 (configuration not stated) [ketoprofen (an NSAID)] (Biolog plate: PM18, well positions: A2-4)",1.95 ± 0.79
8,"O=C(N[C@H](CO)[C@H](O)c1ccc([N+](=O)[O-])cc1)C(Cl)Cl [Chloramphenicol] (Biolog plate: PM11, well positions: F1-4)",1.4 ± 0.62
9,"O=[N+]([O-])c1ccc(-[n+]2nc(-c3ccccc3)nn2-c2ccc(I)cc2)cc1 [iodonitro tetrazolium violet] (Biolog plate: PM19, well positions: D5-8)",0.511 ± 0.27
10,"Cc1noc(NS(=O)(=O)c2ccc(N)cc2)c1C [sulfisoxazole] (Biolog plate: PM18, well positions: C5-8)",0.979 ± 0.2
11,"[Cl-].[Li+] [lithium chloride] (Biolog plate: PM17, well positions: F1-4)",1.51 ± 0.57
12,"Cc1cc(N)c2ccccc2[n+]1CCCCCCCCCC[n+]1c(C)cc(N)c2ccccc21 [Dequalinium chloride] (Biolog plate: PM13, well positions: A5-8)",1.23 ± 0.086
13,"O=C1OC(CN2CCOCC2)CN1/N=C/c1ccc([N+](=O)[O-])o1 (configuration not stated) [Furaltadone] (Biolog plate: PM14, well positions: A5-8)",1.52 ± 0.2
14,"Nc1ccc(S(N)(=O)=O)cc1 [sulfanilamide] (Biolog plate: PM16, well positions: B5-8)",0.986 ± 0.29
15,"C[n+]1c2cc(N)ccc2cc2ccc(N)cc21.Nc1ccc2cc3ccc(N)cc3nc2c1 [Acriflavine] (Biolog plate: PM14, well positions: A2-4)",1.45 ± 0.32
16,"CCCCCCCCCCCC[N+](C)(C)C [Dodecyltrimethyl ammonium bromide] (Biolog plate: PM12, well positions: H9-12)",2.03 ± 0.22
